Compounds with a hit are over-represented: about 18% of the library has one in this group of screens.
VDR inhibitor = inhibitors of human vitamin D receptor; Potency, µM, for inactives: max response, negative = inhibition, actives largely listed as inhibitors; P11473; hit rate 0.93% among 400,000; VDR-SRC2-3 peptide fluorescence polarization, 2 h
Target sequence (P11473 whole entry, looked up): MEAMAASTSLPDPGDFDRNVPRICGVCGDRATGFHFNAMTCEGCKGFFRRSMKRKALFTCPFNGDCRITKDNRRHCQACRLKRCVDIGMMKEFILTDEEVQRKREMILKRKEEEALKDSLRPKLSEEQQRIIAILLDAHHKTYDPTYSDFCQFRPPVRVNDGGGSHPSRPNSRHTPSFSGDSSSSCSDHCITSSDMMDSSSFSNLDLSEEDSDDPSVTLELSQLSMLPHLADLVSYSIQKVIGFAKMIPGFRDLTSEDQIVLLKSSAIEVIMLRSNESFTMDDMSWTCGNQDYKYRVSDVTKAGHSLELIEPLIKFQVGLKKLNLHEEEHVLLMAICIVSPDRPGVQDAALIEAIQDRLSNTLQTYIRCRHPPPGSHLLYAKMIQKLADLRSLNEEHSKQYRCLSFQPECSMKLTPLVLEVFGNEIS
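FP read-out; VDR + SRC2-3 coactivator peptide; 23 nl compound by pintool; 2 h RT incubation; reagents held at 4 deg C, protected from light.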
DT40 TDP1 CPT = growth inhibition of DT40 Tdp1-/-;hTDP1 cells with camptothecin (screen for TDP1 inhibitors); hit rate 12% among 420,000; Potency, µM (top dose mostly 46.2 µM), for inactives: top-dose activity change, negative = growth inhibition, actives largely listed as inhibitors; chicken DT40 Tdp1-/-;hTDP1 cells + 20 nM CPT, ATP luminescence, 48 h; note: nearly all actives have a fitted effect of over 55% in size
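Chicken DT40 Tdp1-/- cells stably complemented with human TDP1 were seeded at 400 cells/well in medium containing 20 nM camptothecin, exposed to pin-transferred compounds, and grown at 37 °C for at least 48 hr. Viability was read as ATP luminescence.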
PLK1 PBD inh = blocks phosphopeptide binding to human PLK1 polo-box domain; Plk1 PBD binding of FITC phosphopeptide, fluorescence polarization; Potency, µM, for the others: max response, negative = inhibition, usual class: inhibitors; hit rate 2.8% among 360,000; AID 720504; note: series mostly up to about 57 µM; nearly all actives have a fitted effect of over 65% in size
DT40 TDP1 no CPT = qHTS for Inhibitors of human tyrosyl-DNA phosphodiesterase 1 (TDP1): qHTS in cells in absence of CPT; Potency, µM (highest dose often 46.2 µM), inactives show top-dose activity change, negative = growth inhibition, actives largely listed as inhibitors; hit rate 15% among 420,000; DT40 Tdp1-/- hTDP1 cells, no CPT, ATP luminescence, 48 h; note: nearly all actives have a fitted effect of over 55% in size
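Compound effects on proliferation are scored in DT40 Tdp1-/-;hTDP1 cells in the absence of CPT. ATP levels (CellTiter-Glo luminescence) are recorded after a ≥48 hr, 37 °C incubation.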
KAT2A inh = inhibitors of human GCN5L2 histone acetyltransferase; Q92830; GCN5L2 HAT assay, ThioGlo1 CoA-SH fluorescence; Potency, µM (highest dose often 58.9 µM), inactives show at the top dose activity change, negative = inhibition, actives largely listed as inhibitors; hit rate 0.21% among 390,000
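Titration-based screen in which CoA formation is detected via maleimide probe ThioGlo1 (50uM) turning fluorescent on thiol reaction; substrates H3(1-25) 75uM and acetyl-CoA 70uM, GCN5L2 20nM, 20 min incubation at room temperature.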
TDP1 block = blocks human tyrosyl-DNA phosphodiesterase 1; Q9NUW8; recombinant TDP1, AlphaScreen DNA substrate cleavage; Potency, µM (series often up to 130 µM), without a hit: at the highest dose activity change, negative = inhibition, actives largely listed as inhibitors; hit rate 0.28% among 350,000; AID 485290; note: nearly all actives have a fitted effect of over 40% in size
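Enzyme-compound mixtures sat 15 min at room temperature, followed by a 5 min reaction with 15 nM final substrate and 10 min with AlphaScreen beads. Recombinant human Tdp1 was used at 1 nM final.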
* hit, by the source's call; ? = inconclusive; . = no result shown; [ ] = another dose, or the depositor's remark. Calls come from the whole dose curve; as a rule, active = well fitted curve in the direction sought with a large enough effect; inconclusive = small, poorly fitted or top-dose-only effect, or another doubt; inactive = no such curve, though single readings can be large; an effect the other way counts as inactive or inconclusive. % is set by controls: 0 for no effect and ±100 for the full control effect; potency is the fitted concentration of half-maximal effect.

SMILES	VDR inhibitor	DT40 TDP1 CPT	PLK1 PBD inh	DT40 TDP1 no CPT	KAT2A inh	TDP1 block
CCOC(=O)c1c(C(C)(C)C)oc2ccc(O)cc12	-5%	21µM*	-1%	23µM*	-20%	0%
Cc1cc(OCC(=O)N2CCC(C(N)=O)CC2)c2c(C)cc(=O)oc2c1	-1%	11%	-3%	6%	-10%	.
O=[N+]([O-])c1cc(-c2nc(-c3ccccc3)no2)ccc1N1CCCC1	9%	-7%	.	-12%	-6%	0%
COc1cc(OC)cc(C(=O)N[C@H](C(=O)Nc2nc(-c3ccc(OC)c(OC)c3)cs2)C(C)C)c1	-15%	18µM*	0%	13µM*	6%	.
OC1CCN(c2cc(-c3ccccc3)nc3cc(-c4ccc(F)cc4)nn23)CC1	-5%	15%	-12%	?	-11%	5%
O=C(O)C(c1ccccc1)C1(O)CC2CCC1C2 (stereo not given)	-17%	0%	-2%	8%	.	.
O=C(CC(NC(=O)c1ccccc1)c1ccccc1)OCc1nc(-c2cccc(Cl)c2)no1 (stereo not given)	.	5%	.	-16%	.	.
O=C(CCl)N1N=C(c2ccco2)CC1c1ccco1 (stereo not given)	?	9.2µM*	?	13µM*	-14%	-18%
CCN(CC)CCN(C(=O)Cn1nnc(-c2ccc(C)o2)n1)C(C(=O)NC1CCCC1)c1ccc(F)cc1 (stereo not given)	17%	-18%	3%	?	-7%	7%
Cc1cc(C)c2sc(N(CCCN(C)C)C(=O)c3ccc(S(=O)(=O)N4CCc5ccccc5C4)cc3)nc2c1	.	.	.	.	-1%	6%
CCCOc1ccccc1-n1sc2c(c1=S)-c1cc(OC)cc3c1N(C(=O)C3=O)C2(C)C	?	16µM*	?	16µM*	-1%	12%
CCn1c(=S)sc2c(=O)n(-c3ccccc3)c(=S)[nH]c21	-9%	4%	-15%	?	-15%	0%
Cc1ccc(-c2cc(C(=O)N3CCN(S(=O)(=O)c4ccc(Br)s4)CC3)[nH]n2)cc1C	-2%	15µM*	.	13µM*	-13%	7%
COc1cc(C[C@@H]2NCCc3cc(O)c(O)cc32)cc(OC)c1OC	.	-38%	.	-12%	.	.
O=c1cc(CN2CCCCC2)c2c(ccc3ccccc32)o1	.	?	-2%	?	.	.
CC(C)Cc1nnc(NC(=O)C2=COCCO2)s1	11%	-8%	-2%	21%	-7%	2%
COc1ccccc1OCCCCN1CCC(C)CC1	10%	3%	5%	-4%	4%	.
O=C1CNc2cc(Cl)ccc2N1	.	?	-24%	?	.	.
COc1ccc(CN(C)CC(=O)NC(=O)NCc2ccccc2)c(OC)c1	-7%	?	-7%	?	-6%	-2%
O=C(CN1CCOCC1)Nc1ccc(F)cc1	-28%	-8%	-6%	-6%	-12%	.
COCCCNC(=O)c1ccc(Cn2c(=O)c3ccccc3n(CC(N)=O)c2=O)cc1	-7%	?	.	?	-1%	-2%
O=C(NCC(c1ccco1)N1CCCC1)c1ccc(Cl)c(S(=O)(=O)N2CCc3ccccc32)c1 (stereo not given)	?	8.2µM*	-3%	7.3µM*	-6%	5%
Cc1nc(Cc2nnc(SCC(=O)N3c4ccccc4NC(=O)C3(C)C)o2)cs1	.	-29%	-17%	16µM*	.	.
COc1ccccc1NC(=O)CSc1c2c(nc3ccccc13)CCC2	?	?	-22%	?	2%	-1%
OCCNCc1ccc(OCc2ccc(Cl)cc2Cl)cc1	-4%	18µM*	3%	18µM*	10%	-5%
CCc1noc(C)c1C(=O)OC(C)C(=O)Nc1cc([N+](=O)[O-])ccc1OC (stereo not given)	4%	-30%	-11%	?	-7%	-5%
CC(C)NC(=O)c1ccccc1NS(=O)(=O)c1ccc(Br)s1	-24%	?	0%	21µM*	?	5%
CCOC(=O)c1ccc(OCC2c3cc(OC)c(OC)cc3CCN2C(=O)Cc2ccc(F)cc2)cc1 (stereo not given)	-5%	23µM*	.	18µM*	-19%	10%

Screening data deposited in PubChem by National Center for Advancing Translational Sciences (NCATS).
